CaV13 FRET inh – Disruptors of the CACNA1D IQ motif to Ca2+-dependent inactivation inhibitor domain association, primary screening, Förster resonance energy transfer in intact living …; HEK cells, CFP/YFP FRET ICDI-IQ, plate reader, 10 min; percent FRET-ratio fall versus neutral wells; AID 743397; 340,000 compounds, 0.098% hits; inhibition, % at 12.3 µM;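 active = mean replicate inhibition of at least 30% and at least 1% of replicates passing that level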;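 note: 0% = median of the neutral control wells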
VLA-4 inh – inhibition in a human VLA-4 binding assay. P13612. VLA-4 expressing cells, ligand binding flow cytometry. inhibition, % (about 7 µM as worked out from the volumes in the protocol). 330,000 compounds, 0.2% hits. AID 2557; in the data active = inhibition above about 50%
Exocytosis inh – blocks lytic granule exocytosis; TALL-104 LAMP-1 surface exposure, flow cytometry; cells stimulated with thapsigargin and PMA; inhibition, % at 10 µM; 360,000 compounds, 0.66% hits; AID 651702;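 active = inhibition above about 55%, limit read from the data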
ABCB6 inh 2 – inhibitors of human ABC transporter ABCB6 | 360,000 compounds, 0.19% hits | AID 602162 | fluorescence ratio to DMSO, % at 10 µM | Q9NP58 | K562-ABCB6 porphyrin accumulation, flow cytometry, 1 h; active compounds read low;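 active = fluorescence ratio to DMSO below 75%, the collection mean minus 3 SD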;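 note: signal is porphyrin accumulated inside mitochondria; 100% equals median channel fluorescence of DMSO control wells; lower ratio means ABCB6 inhibition with less porphyrin fluorescence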
Exocytosis CP01 – blocks lytic granule exocytosis; shares compounds with Exocytosis inh; TALL-104 cells, LAMP-1 externalization, flow cytometry; stimulated with PMA plus thapsigargin; inhibition, % at 10 µM; 1,500 compounds, 11% hits; AID 651954; in the data active = inhibition above about 60%;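 note: 0% = stimulated vehicle wells and 100% = unstimulated wells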
* hit, by the source's call; . = no result given. Hits are enriched below; roughly 1.1% of the tested compounds scored in any of these assays.

SMILES | CaV13 FRET inh | VLA-4 inh | Exocytosis inh | ABCB6 inh 2 | Exocytosis CP01
O=S(=O)(NCC1(N2CCOCC2)CCCCC1)c1ccc(F)c(F)c1F | -6 | 5 | -1 | 95 | .
COc1ccc(NC(=O)COC(=O)CCCC2=NS(=O)(=O)c3ccccc3N2)cc1Cl | -6 | 0 | 6 | 101 | .
COC(=O)[C@]12C[C@H](CC(=O)N3CCSCC3)C(=O)N(Cc3ccccc3)C1=C[C@H](C(C)(C)C)O[C@@H]2C | -11 | . | . | . | .
Cc1noc(C)c1S(=O)(=O)N(CC(=O)NCCc1ccccc1)c1ccc(C(C)C)cc1 | -16 | 6 | 56* | 103 | -14
OC(c1ccccc1)(c1ccc(F)cc1)C(c1ccccc1)N1CCOCC1 (stereo not given) | . | 2 | 98* | 109 | 10
CCOC(=O)C1(CCOc2ccccc2)CCN(Cc2ccncc2)CC1 | -5 | -2 | -1 | 95 | .
C[C@H](CO)N1C[C@H](C)[C@@H](CN(C)S(C)(=O)=O)Oc2ccc(N(C)C)cc2C1=O | -9 | 19 | 60* | 96 | -12
OC1(c2cccc(C(F)(F)F)c2)CCN(c2ncnc3c2[nH]c2ccc(F)cc23)CC1 | . | . | 96* | 105 | 68*
CCC(C)NC(=O)C1CCC(=O)N1CCc1ccccc1 (stereo not given) | -12 | 6 | 0 | 98 | .
O=C(N[C@H](Cc1ccccc1)C(=O)NCCCN1CCCC1=O)[C@H]1O[C@@H](n2ccc(=O)[nH]c2=O)[C@H](O)[C@@H]1O | -3 | . | . | . | .
O=C(COC(=O)c1c(Cl)cccc1Cl)NC1CCCCC1 | -3 | 30 | -1 | 92 | .
C=CCC12C[C@@]3(O[C@H](c4ccc(C(F)(F)F)cc4)N=C3C[C@H](c3ccc(OC)cc3)[C@H]1C)N(Cc1ccc3c(c1)OCO3)C2=O | -5 | . | . | . | .
COc1ccc(OC)c(Nc2cc(C)nc3ccc(C)cc23)c1 | -20 | 8 | 56* | 94 | -12
Cc1ccc(Cl)cc1-c1cc(C(=O)NCc2ccc(C(F)(F)F)cc2)[nH]n1 | -7 | . | 96* | 93 | 103*
CN(C)c1ccc(C(C(=O)NCc2ccccc2)N(Cc2ccco2)C(=O)c2snc(C(N)=O)c2N)cc1 (stereo not given) | -6 | -16 | 99* | 109 | 2
Cc1ccc(/C=C\c2nccc3c2[nH]c2ccccc23)cc1 | -29 | -12 | 75* | 99 | 4
COC(=O)CC#C[C@@H](C)[C@H](NS(=O)(=O)c1ccc(C)cc1)C(C)(C)C | -5 | . | . | . | .
CCOC(=O)C1(CCOc2ccccc2)CCN(Cc2ccc(F)c(OC)c2)CC1 | -18 | -1 | 72* | 92 | -3
COc1ccc(N(CC(=O)NCCOc2ccccc2)S(=O)(=O)c2ccc(C)cc2)cc1 | -4 | 7 | 78* | 95 | -12
CCCOc1ccc(-c2nc(N3CCN(C)CC3)c3ccccc3n2)cc1 | -5 | -2 | 53 | 94 | .
Cc1cc2nc(-c3cccc(Cl)c3)c(Cc3cccc(Cl)c3)n2c(C)c1Br | -7 | . | 6 | 129 | .
NC(=O)c1ncn([C@@H]2O[C@H](C(=O)N[C@H](Cc3c[nH]c4ccccc34)C(=O)N3CCN(C(=O)N4CCCCC4)CC3)[C@@H](O)[C@H]2O)n1 | -5 | . | . | . | .
O=C(N[C@H](Cc1ccccc1)C(=O)NCc1ccc2c(c1)OCO2)[C@H]1O[C@@H](n2ccc(=O)[nH]c2=O)[C@H](O)[C@@H]1O | -4 | . | . | . | .
Fc1ccc(/C=C\c2nccc3c2[nH]c2ccccc23)cc1 | -16 | 10 | 83* | 98 | 93*
Cc1ccc(C)c(C(=O)COC(=O)c2cc([N+](=O)[O-])ccc2N2CCOCC2)c1 | -6 | -21 | -2 | 95 | .
SMILES | CaV13 FRET inh | VLA-4 inh | Exocytosis inh | ABCB6 inh 2 | Exocytosis CP01
Oc1ccc(C[C@@H]2CNCCN2CCc2cccc(F)c2)cc1 | -4 | -13 | -9 | 92 | .
O=C(Nc1ccccc1-c1nc2ccccc2s1)c1ccco1 | . | -1 | 71* | 98 | -2
CC(=O)CCc1oc2ccccc2c1-c1ccccc1 | -4 | 1 | -28 | 94 | .
CCCCCCNC(=O)c1cccc(-c2ccc(C)c3ccccc23)n1 | -4 | 27 | 58* | 89 | -12
CN1CCN(Cc2nc3ccccc3c(=O)n2Cc2nc(-c3ccc([N+](=O)[O-])cc3)cs2)CC1 | -6 | -23 | 75* | 109 | 97*
CCc1ccc2nc(N(CCCN(C)C)C(=O)c3ccc(S(=O)(=O)N4CCCc5ccccc54)cc3)sc2c1 | -5 | 9 | 56* | 100 | 23
CN(C)CC(O)COC(c1ccc(Cl)cc1)c1ccc(Cl)cc1 (stereo not given) | 0 | 4 | 66* | 99 | -3
Cc1cc2nc(-c3ccco3)c(Cc3cccc(Cl)c3)n2c(C)c1Br | -5 | . | 73* | 107 | 2
CN(C(=O)c1ccc(NC(=O)C2CCN(C(=O)OC(C)(C)C)CC2)cc1)C1CCC1 | -4 | -11 | 3 | 92 | .
